Potency and outcome data for 14 compounds are collected here from PubChem BioAssay (Tox21).

The nature of assay [1]: qHTS assay to identify small molecule antagonists of the androgen receptor (AR) signaling pathway - cell viability counter screen (AID 743033; note: nearly all actives have a fitted effect of over 45% in size). (In general: Quantitative high-throughput screening tests each substance at several concentrations.)
Assay [2] is described as follows: qHTS assay to identify small molecule antagonists of the androgen receptor (AR) signaling pathway using the MDA cell line - cell viability counter screen (AID 743041; note: nearly all actives have a fitted effect of over 45% in size; note: potency is the fitted concentration of half-maximal effect). Put shortly:
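MDA-kb2 AR-luc cells (MMTV-luciferase, AR/GR responsive) treated with compounds plus R1881 agonist for 16 h at 37C. CellTiter-Fluor added at 15.5 h; fluorescence read after 30 min in the same wells.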

A short description of assay [3]: qHTS assay to identify small molecule antagonists of the thyroid receptor (TR) signaling pathway (AID 743065). Note: nearly all actives have a fitted effect of over 55% in size. Note: potency is the fitted concentration of half-maximal effect. Put shortly: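 GH3.TRE-Luc rat pituitary cells (two TREs driving luciferase) were dosed with compound, then stimulated with 1 nM T3 (final) for 23.5 h at 37 C. ONE-Glo luminescence was the read-out, with CellTiter-Fluor fluorescence as the cytotoxicity counter-screen.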

Assay [4] relates to thyroid hormone receptor (rat, GH3 cells). In words: qHTS assay to identify small molecule agonists of the thyroid receptor (TR) signaling pathway (AID 743066; calls by dose curve).
The nature of assay [5]: qHTS assay to identify small molecule antagonists of the estrogen receptor alpha (ER-alpha) signaling pathway - cell viability counter screen (AID 743074; calls by dose curve;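 note: HEK293 cells carrying ER-alpha-UAS-bla reporter stimulated with 17beta-estradiol; nearly all actives have a fitted effect of over 45% in size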).
The nature of assay [6]: qHTS assay to identify small molecule antagonists of the estrogen receptor alpha (ER-alpha) signaling pathway using the BG1 cell line - cell viability counter screen (AID 743081).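 Note: compound given together with 17beta-estradiol as the ER stimulus; nearly all actives have a fitted effect of over 45% in size.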
Assay [7] is described as follows: qHTS assay for identifying genotoxic compounds that show differential cytotoxicity against isogenic chicken DT40 cell lines with known DNA damage response pathways - Rev3 mutant cell line (AID 743014). Note: nearly all actives have a fitted effect of over 55% in size. Note: potency is the fitted concentration of half-maximal effect.
Assay [8] can be described thus: qHTS assay for identifying genotoxic compounds that show differential cytotoxicity against isogenic chicken DT40 cell lines with known DNA damage response pathways - Rad54/Ku70 mutant cell line (AID 743015). Note: nearly all actives have a fitted effect of over 60% in size. Note: potency is the fitted concentration of half-maximal effect.
In another assay the target is Aromatase (Homo sapiens) (UniProt P11511). In words: qHTS assay to identify aromatase inhibitors (AID 743083). Note: nearly all actives have a fitted effect of over 55% in size. Note: potency is the fitted concentration of half-maximal effect.
Aromatase (Homo sapiens), sequence (P11511 whole entry, looked up): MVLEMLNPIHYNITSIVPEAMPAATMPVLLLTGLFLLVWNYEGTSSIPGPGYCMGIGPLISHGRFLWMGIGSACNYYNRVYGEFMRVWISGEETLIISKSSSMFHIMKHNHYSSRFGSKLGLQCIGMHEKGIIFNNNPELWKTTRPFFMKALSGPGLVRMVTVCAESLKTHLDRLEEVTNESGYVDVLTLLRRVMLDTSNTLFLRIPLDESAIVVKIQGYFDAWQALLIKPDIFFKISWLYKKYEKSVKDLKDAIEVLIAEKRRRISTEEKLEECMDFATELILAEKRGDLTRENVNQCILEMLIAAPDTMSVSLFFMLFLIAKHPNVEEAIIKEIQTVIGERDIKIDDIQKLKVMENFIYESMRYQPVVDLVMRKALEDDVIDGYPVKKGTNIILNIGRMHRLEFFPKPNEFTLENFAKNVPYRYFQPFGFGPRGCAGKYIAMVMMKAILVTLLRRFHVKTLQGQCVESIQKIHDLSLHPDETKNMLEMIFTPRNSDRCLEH
The nature of assay [9]: qHTS assay for identifying genotoxic compounds that show differential cytotoxicity against isogenic chicken DT40 cell lines with known DNA damage response pathways - wild type cell line (AID 743012). Note: nearly all actives have a fitted effect of over 60% in size. Note: potency is the fitted concentration of half-maximal effect. An outline of the steps: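 Using parental DT40 (300 cells/well), compounds delivered in DMSO incubate 40 h at 37 C/5% CO2. CellTiter-Glo reagent then stands 30 min at room temperature, and luminescence gives cell viability.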

Assay [10] concerns the target Estrogen receptor (Homo sapiens) (UniProt P03372). In words: qHTS assay to identify small molecule agonists of the estrogen receptor alpha (ER-alpha) signaling pathway (AID 743075; calls by dose curve; note: potency is the fitted concentration of half-maximal effect).
The nature of assay [11]: qHTS assay to identify small molecule antagonists of the estrogen receptor alpha (ER-alpha) signaling pathway using the BG1 cell line (AID 743080; calls by dose curve;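 note: BG1 cells stimulated with 17beta-estradiol alongside compound; nearly all actives have a fitted effect of over 25% in size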; note: potency is the fitted concentration of half-maximal effect). Put shortly: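 Luminescence from a 4×ERE-luciferase reporter in BG1-Luc-4E2 cells served as read-out. Cells, pre-cultured 5 days in stripped-serum phenol-red-free medium, were exposed to compound with 17beta-estradiol co-stimulation for 21.5 h at 37 C.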

A short description of assay [12]: qHTS assay to identify small molecule antagonists of the thyroid receptor (TR) signaling pathway - cell viability counter screen (AID 743064). Note: nearly all actives have a fitted effect of over 50% in size. Note: potency is the fitted concentration of half-maximal effect. An outline of the steps: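 GH3.TRE-Luc cells, 4 h pre-plating; cpd + T3 1 nM final; 37 °C 23.5 h; CellTiter-Fluor 30 min; fluorescence read.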
The target of assay [13] is Estrogen receptor (Homo sapiens) (UniProt P03372). In words: qHTS assay to identify small molecule antagonists of the estrogen receptor alpha (ER-alpha) signaling pathway (AID 743069; active = well fitted curve in the direction sought with a large enough effect in the signal ratio in the repeat runs, not every such curve was filed as active; inconclusive = weak or mixed curves, or effect the other way; inactive = no such curve, though single readings can be large or run the other way; the % refers to the signal ratio; note: potency is the fitted concentration of half-maximal effect). Put shortly:
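HEK293 ER-alpha-UAS-bla GripTite cells, held overnight in 2% charcoal-stripped FBS, 5,000 cells/well, preincubated 4 h, then compound plus 17beta-estradiol for 18 h at 37C. Beta-lactamase read by LiveBLAzer B/G FRET substrate, 2 h at room temperature.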

Assay [14] has the same target. In words: qHTS assay to identify small molecule agonists of the estrogen receptor alpha (ER-alpha) signaling pathway using the BG1 cell line (AID 743079). Note: nearly all actives have a fitted effect of over 20% in size. Note: potency is the fitted concentration of half-maximal effect. To be noted: BG1Luc4E2 cells, ERE-luciferase agonist, 22 h; activation: at 70.3 µM (top of the series).
The target in assay [15] is Androgen receptor (Homo sapiens) (UniProt P10275). In words: qHTS assay to identify small molecule antagonists of the androgen receptor (AR) signaling pathway (AID 743035; active = well fitted inhibition curve with a large enough effect in the signal ratio in the repeat runs, not every such curve was filed as active; inconclusive = weak or mixed curves, or effect the other way; inactive = no such curve, though single readings can be large or run the other way; the % refers to the signal ratio). Put shortly:
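Using qHTS, AR-UAS-bla GripTite HEK293 cells received compound, then R1881, and were cultured 16 h at 37C/5% CO2 before a 2 h room-temperature LiveBLAzer B/G FRET substrate step and fluorescence measurement.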

Assay [16] shares this target. The assay is described as follows: qHTS assay to identify small molecule antagonists of the androgen receptor (AR) signaling pathway using the MDA cell line (AID 743042; note: nearly all actives have a fitted effect of over 55% in size; note: potency is the fitted concentration of half-maximal effect). An outline of the steps: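 MDA-kb2 breast carcinoma cells carrying MMTV-luciferase (AR/GR responsive) were co-treated with compounds and the agonist R1881 for 16 h at 37C. Inhibition read as ONE-Glo luminescence; CellTiter-Fluor fluorescence measured in parallel for cytotoxicity.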

Assay [17] shares this target. In words: qHTS assay to identify small molecule agonists of the androgen receptor (AR) signaling pathway (AID 743036; active = well fitted activation curve with a large enough effect in the signal ratio in the repeat runs, with a control signal flat, not every such curve was filed as active; inconclusive = weak or mixed curves, or effect the other way; inactive = no such curve, though single readings can be large or run the other way; the % refers to the signal ratio). Put shortly:
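AR-bla HEK293 cells, 2,000/well; 4 h preincubation 37C/5% CO2; compound (DMSO) 16 h at 37C; LiveBLAzer B/G FRET substrate 2 h RT; fluorescence intensity read-out.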

Assay [18] has the same target. The assay is described as follows: qHTS assay to identify small molecule agonists of the androgen receptor (AR) signaling pathway using the MDA cell line (AID 743040; note: nearly all actives have a fitted effect of over 20% in size). Put shortly:
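MDA-kb2 breast carcinoma cells carrying MMTV-luciferase (responsive to AR and GR), plated 5 h then treated 16 h with compounds at 37C, 0% CO2. Read-out was ONE-Glo luminescence after 30 min at room temperature.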

Calls of active or inactive are those of the source. Unless noted, calls come from the whole dose curve; as a rule, active = well fitted curve in the direction sought with a large enough effect in the repeat runs; inconclusive = weak or mixed curves; inactive = no such curve, though single readings can be large; an effect the other way counts as inactive or inconclusive.

Estrogen receptor (Homo sapiens), sequence (P03372 whole entry, looked up): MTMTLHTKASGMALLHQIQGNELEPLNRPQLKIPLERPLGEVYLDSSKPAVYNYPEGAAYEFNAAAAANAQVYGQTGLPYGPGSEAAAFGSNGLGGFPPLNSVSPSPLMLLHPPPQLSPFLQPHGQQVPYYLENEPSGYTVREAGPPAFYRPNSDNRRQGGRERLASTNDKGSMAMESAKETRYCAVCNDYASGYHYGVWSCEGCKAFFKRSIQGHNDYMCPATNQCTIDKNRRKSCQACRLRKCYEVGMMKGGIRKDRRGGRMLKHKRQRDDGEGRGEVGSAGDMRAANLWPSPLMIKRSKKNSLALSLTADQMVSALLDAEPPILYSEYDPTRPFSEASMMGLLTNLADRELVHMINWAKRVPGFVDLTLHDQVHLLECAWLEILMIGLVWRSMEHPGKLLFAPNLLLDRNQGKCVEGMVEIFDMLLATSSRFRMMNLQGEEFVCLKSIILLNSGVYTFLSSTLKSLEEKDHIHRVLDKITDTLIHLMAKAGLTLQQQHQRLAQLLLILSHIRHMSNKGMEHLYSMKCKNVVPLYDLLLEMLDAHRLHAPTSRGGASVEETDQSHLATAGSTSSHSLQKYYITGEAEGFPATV
Androgen receptor (Homo sapiens), sequence (P10275 whole entry, looked up): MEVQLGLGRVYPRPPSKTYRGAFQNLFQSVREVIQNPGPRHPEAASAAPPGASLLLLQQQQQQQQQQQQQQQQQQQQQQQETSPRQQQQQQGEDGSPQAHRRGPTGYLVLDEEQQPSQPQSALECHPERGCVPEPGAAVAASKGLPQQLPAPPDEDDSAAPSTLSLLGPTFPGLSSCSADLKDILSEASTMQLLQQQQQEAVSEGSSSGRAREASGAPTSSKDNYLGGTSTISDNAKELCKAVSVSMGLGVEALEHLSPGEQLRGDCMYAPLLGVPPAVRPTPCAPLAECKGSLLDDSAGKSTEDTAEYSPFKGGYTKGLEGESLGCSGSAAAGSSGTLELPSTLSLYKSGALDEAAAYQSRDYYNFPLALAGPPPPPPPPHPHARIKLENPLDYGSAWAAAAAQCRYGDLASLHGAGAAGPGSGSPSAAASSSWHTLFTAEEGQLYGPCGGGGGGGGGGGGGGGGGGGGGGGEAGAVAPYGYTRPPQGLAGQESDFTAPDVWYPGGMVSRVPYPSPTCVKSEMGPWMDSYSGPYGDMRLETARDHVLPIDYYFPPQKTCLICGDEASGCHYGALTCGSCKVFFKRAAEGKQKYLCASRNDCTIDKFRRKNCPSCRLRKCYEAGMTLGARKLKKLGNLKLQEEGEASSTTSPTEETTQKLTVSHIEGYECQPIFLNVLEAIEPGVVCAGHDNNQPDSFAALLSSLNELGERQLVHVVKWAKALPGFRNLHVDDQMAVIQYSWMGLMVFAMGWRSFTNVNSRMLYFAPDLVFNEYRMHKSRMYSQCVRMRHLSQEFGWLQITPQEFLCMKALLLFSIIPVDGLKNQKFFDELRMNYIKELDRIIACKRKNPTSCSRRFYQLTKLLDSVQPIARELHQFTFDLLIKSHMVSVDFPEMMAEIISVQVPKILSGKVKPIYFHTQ

`COCCOC`: the Potency result in assay [1], in assay [2], in [3], in assay [5] and in assay [6] was “inactive” each time. Also, the compound was called inactive in assay [4].

Consider `O=C(CS)OCCOC(=O)CS`, for which the Potency in assay [7] is 68.6 µM (active); in assay [8] it was 61.1 µM (active). In addition, the Potency entry (in assay [1]; in assay [2]; in assay [5]; in [6]; with Aromatase (Homo sapiens)) was “inactive” in each case. In addition, the result in assay [4] was inactive.

For `O=C(Nc1ccc([N+](=O)[O-])cc1)Nc1ccc([N+](=O)[O-])cc1`, the results for the Potency in assay [7] and in assay [8] were 10.6 µM (active) and 11.9 µM (active), respectively. The Potency entry (in assay [2]; in assay [6]; with Aromatase (Homo sapiens)) was “inactive” in each case. In addition, in assay [4], the outcome was inactive.

Turning to `CCc1c2c(nc3ccc(OC(=O)N4CCC(N5CCCCC5)CC4)cc13)-c1cc3c(c(=O)n1C2)COC(=O)[C@]3(O)CC`, the Potency in assay [9] was 5.96 µM (active); in assay [7], 5.96 µM (active); in assay [8] it was 4.22 µM (active); in assay [3], 23.7 µM (active); in assay [11], 11.9 µM (active). Besides, the Potency entry (in [2]; in assay [10]; in assay [6]; with Aromatase (Homo sapiens)) was “inactive” in each case. Besides, in assay [4], the compound was called inactive.

`O=C(CCCN1CCN(c2ccc(F)cc2)CC1)NC1c2ccccc2CSc2ccccc21` (stereo not drawn): the Potency in assay [9] was 13.3 µM (active); in assay [7], 26.6 µM (active); in [8], 18.8 µM (active); in assay [12], 10.6 µM (active); in assay [3], 10.6 µM (active); in assay [13] it was 21.3 µM [inconclusive] (active). Also, the Potency result in assay [2], in [5], in assay [10] and in assay [14] was “inactive” throughout.

Consider `OCC1CC=CCC1` (stereo not drawn), for which the Potency entry in [7], in assay [8], in assay [1], in assay [15], in assay [2] and in assay [16] was “inactive” each time. Moreover, the Potency entry in assay [12], in [3], in assay [13], in [5], in [10] and in assay [14] was “inactive” each time. The Potency entry (in assay [11]; in [6]; with Aromatase (Homo sapiens)) was “inactive” in each case. For the same compound, the call in [4] was inactive.

For the compound `CCC(Cc1ccccc1)(C(=O)c1ccc(N2CCOCC2)cc1)N(C)C` (stereo not drawn), the Potency was 7.7 µM (active) in assay [9], 4.33 µM (active) in assay [7], 9.69 µM (active) in assay [8] and 49 µM [inconclusive] (active) in assay [10]. The Potency result (in assay [2]; in assay [3]; in assay [13]; in assay [5]; in assay [6]; with Aromatase (Homo sapiens)) was “inactive” each time. Also, the compound was called inactive in assay [4].

For `OC(CCCN1CCCCC1)(c1ccccc1)c1ccccc1`, the Potency in [8] was 29.8 µM (active). Further, the Potency entry in assay [1], in assay [15], in assay [17], in assay [18], in [2] and in assay [16] was “inactive” throughout. Moreover, the Potency entry (in assay [13]; in [10]; in assay [14]; in assay [11]; in the assay with Aromatase (Homo sapiens)) was “inactive” each time. Moreover, the result in [4] was inactive.

On to `CCC1(C)CC(=O)NC1=O` (stereo not drawn), for which the Potency result in assay [9], in [8], in assay [1], in assay [2], in assay [12] and in assay [3] was “inactive” in each case. Further, the Potency result in [13], in [5], in assay [10], in assay [14], in [11] and in assay [6] was “inactive” throughout. For the same compound, in the assay with Aromatase (Homo sapiens), the Potency entry is “inactive”. For the same compound, the call in [4] was inactive.

In the case of `COCc1c(C(C)C)nc(C(C)C)c(/C=C/[C@@H](O)C[C@@H](O)CC(=O)O)c1-c1ccc(F)cc1`, the Potency in assay [9] was 0.075 µM (active); in assay [7], 0.0133 µM (active); in [8], 0.298 µM (active); in assay [14], 11.9 µM (active). The Potency result in [2], in assay [16], in [12], in assay [5] and in assay [6] was “inactive” in each case. Besides, in [4], the compound was classed as inactive.

For `Cc1cc2nc3ccc(=[N+](C)C)cc-3sc2cc1N`, the Potency in [9] was 0.596 µM (active); in [7], 2.11 µM (active); in [8] it was 0.596 µM (active); in assay [2] it was 8.41 µM (active); in [16], 4.22 µM (active); in assay [12], 26.6 µM (active). Further, the Potency in assay [3] is 21.1 µM (active); with Aromatase (Homo sapiens), 5.31 µM (active). Further, the Potency result in assay [5], in assay [10] and in assay [6] was “inactive” throughout.

As for `CCCOC(=O)c1ccc(N)cc1`, the Potency result in [9], in [1], in assay [17], in assay [2], in [16] and in [3] was “inactive” each time. Also, the Potency result (in assay [5]; in assay [10]; in assay [6]; with Aromatase (Homo sapiens)) was “inactive” each time. The Potency in [8] was 23.7 µM (active). The call in [4] was inactive.

As for `CC(C)C(OC(=O)c1ccccc1)C(C)(C)COC(=O)c1ccccc1` (stereo not drawn), the figures for the Potency in assay [7] and in [8] were 27.3 µM (active) and 24.3 µM (active), respectively. Besides, the Potency entry in [1], in assay [2] and in assay [6] was “inactive” each time. Further, in assay [4], the compound was classed as inactive.

As for `CCCCCCCCSCCO`, the Potency result in assay [9], in assay [1], in [17], in assay [2], in assay [16] and in [3] was “inactive” in each case. For the same compound, the Potency entry (in assay [5]; in [6]; in the assay with Aromatase (Homo sapiens)) was “inactive” each time. Besides, in assay [4], the outcome was inactive.
